Source: PubChem BioAssay (several laboratories)
This is a sample that favours compounds with a hit; in the whole collection about 2.9% have one here.
HSF1 inh – HSF1 inhibition | NIH3T3-HGL HSE-luciferase, MG132-induced, luminescence 8 h; hits give low values | activity change, negative = inhibition, % at 7.5 µM (by protocol) | 0.77% of 300,000 active | AID 2098;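 active means more than half of replicate wells show activity change below -50%, luminescence cut by over half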;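 further: luciferase reports HSF-1 transcriptional activity via heat shock element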
S1P4 ag – activates the human S1P4 receptor; O95977; S1P4-expressing cell line, agonist reporter assay; activation, % at 4.98 µM; 0.35% of 220,000 active; in the data active means activation above about 11%
Target sequence (O95977 whole entry, looked up): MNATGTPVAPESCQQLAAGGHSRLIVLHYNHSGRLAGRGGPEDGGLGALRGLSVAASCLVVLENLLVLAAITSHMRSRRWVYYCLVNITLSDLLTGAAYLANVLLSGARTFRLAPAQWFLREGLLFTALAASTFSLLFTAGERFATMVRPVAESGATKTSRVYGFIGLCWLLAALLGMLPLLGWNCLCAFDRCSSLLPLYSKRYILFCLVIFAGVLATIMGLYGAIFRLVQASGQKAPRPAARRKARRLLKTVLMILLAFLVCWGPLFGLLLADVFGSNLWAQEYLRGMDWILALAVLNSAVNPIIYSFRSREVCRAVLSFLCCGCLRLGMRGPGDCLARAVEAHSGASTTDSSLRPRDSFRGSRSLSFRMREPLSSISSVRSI
Hsp70 activator – transcriptional activators of Hsp70; HeLa Hsp70 promoter luciferase reporter, luminescence; scaled: vehicle 0, proteasome-inhibitor control 100%; activation, % at 10 µM; 0.04% of 200,000 active; AID 1203;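 active means activation above the mean across all tested compounds plus 3 SD, cutoff set per campaign, cut at about 5.5% in these data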
S1P4 antag – antagonists of human S1P4 receptor. O95977. S1P4-expressing cells, antagonist mode, reporter read-out. inhibition, % at 4.98 µM. 0.26% of 220,000 active. AID 1510; in the data active means inhibition above about 29%
HSF1 activator – increases HSF-1 driven luciferase reporter signal; NIH3T3-HGL HSF-1 luciferase reporter, MG132, 8 h; 100% = twice DMSO control signal; activation, % at 9 µM; 1.7% of 300,000 active;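 active means mean replicate activation of at least 50% with a set share of replicates each reaching 50%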
S1P3 antagonist – antagonists of human S1P3 receptor | CHO S1P3 NFAT-BLA reporter, FRET fluorescence, antagonist mode | inhibition, % at 4.98 µM | 0.27% of 170,000 active | AID 485;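 active means inhibition above the plate cutoff, the mean inhibition of test wells on that plate plus 3 SD, cut at about 28% in these data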;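 further: cells challenged with S1P at its EC80 of 0.8 µM; blue over green emission ratio from cleaved BLA substrate after 4 h stimulation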
Target sequence (Q99500 whole entry, looked up): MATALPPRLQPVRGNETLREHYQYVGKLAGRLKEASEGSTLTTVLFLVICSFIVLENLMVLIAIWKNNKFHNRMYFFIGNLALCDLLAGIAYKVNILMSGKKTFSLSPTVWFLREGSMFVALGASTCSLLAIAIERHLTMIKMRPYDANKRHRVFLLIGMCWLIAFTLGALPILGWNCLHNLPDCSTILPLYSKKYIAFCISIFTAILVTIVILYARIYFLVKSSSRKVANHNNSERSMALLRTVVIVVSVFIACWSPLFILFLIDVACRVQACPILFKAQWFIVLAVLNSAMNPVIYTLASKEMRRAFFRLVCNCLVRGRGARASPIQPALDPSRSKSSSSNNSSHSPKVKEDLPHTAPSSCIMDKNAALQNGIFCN
Each line names hits and unclear results; the compound was inactive in the other large screens.

O=C(Nc1ccc2c(c1)OCO2)c1ccc2c(c1)OCO2	none
O=S(=O)(/N=C(/c1ccccc1)N1CCOCC1)c1ccc(F)cc1	none (no result: S1P4 ag, Hsp70 activator, S1P4 antag, S1P3 antagonist)
CCC(=O)Nc1c(C#N)c2nc3ccccc3nc2n1C1CCCCC1	none (no result: S1P3 antagonist)
Cc1cccc(C(=O)Nc2ccc(C(=O)/C=C/c3ccncc3)cc2)c1	HSF1 activator 92 (no result: S1P4 ag, Hsp70 activator, S1P4 antag, S1P3 antagonist)
CCc1cc(C(=O)N/N=C/c2ccc(O)cc2O)c2ccccc2n1	none (no result: S1P4 ag, Hsp70 activator, S1P4 antag, S1P3 antagonist)
CCCCn1c(N)c(N(CCC(C)C)C(=O)C2=NN(c3cc(C)ccc3C)C(=O)CC2)c(=O)[nH]c1=O	none (no result: S1P4 ag, Hsp70 activator, S1P4 antag, S1P3 antagonist)
Cc1c(NC(=O)c2ccc(C(C)(C)C)cc2)cccc1[N+](=O)[O-]	HSF1 activator 72.0
CCCCN(C(=O)/C=C/c1ccco1)c1c(N)n(CCC)c(=O)[nH]c1=O	HSF1 activator 76
CC1=C(C)/C(=N\OS(=O)(=O)c2ccc(C)cc2)C=CC1=O	S1P4 antag 43 (no result: HSF1 inh, HSF1 activator)
CCOC(=O)CC(=O)CSc1nc2sc(C)cc2c(=O)n1Cc1ccco1	none
[O-]/[N+](=C/c1cccnc1)c1ccc(Br)cc1	none
Cc1ccc(NC(=S)c2nc3ccccc3[nH]2)cc1	none (no result: S1P3 antagonist)
CCc1cc(C(=O)c2ccc(OC)cc2)c(NC(=O)CC(C)(C)CC(=O)O)s1	none (no result: Hsp70 activator)
O=C(NCCc1ccccc1)c1noc2c1CCc1ccccc1-2	HSF1 activator 52
COc1ccc(-c2nsc3c(N4CCCC4)ncnc23)cc1	HSF1 inh -55
COc1cc(/C=N/O)ccc1OCc1ccc(Cl)cc1	HSF1 activator 108
Cc1nc2c(-c3ccc(F)cc3)cnn2c2c1CCC2	HSF1 activator 51.8
CCCS(=O)(=O)N1CCCC(C(=O)N2CCC(Cc3ccccc3)CC2)C1 (stereo not given)	HSF1 inh -81
Clc1ccc(Nc2ncnc3ccc(Br)cc23)cc1	none (no result: S1P3 antagonist)
CC(=O)c1c(-c2ccc(Cl)cc2Cl)noc1C	HSF1 inh -57.5 (no result: Hsp70 activator)
O=S(=O)(Cc1nc2ccccc2s1)c1ccccc1	HSF1 activator 59
Cn1c(CCN2CCOCC2)nc2cc(NC(=O)COc3ccccc3)ccc21	HSF1 activator 68.1
COc1ccccc1NC(=O)c1ccc2c(c1)nnn2C	none
Cc1ccc(COn2c(-c3ccc(Cl)cc3)nc3ccc([N+](=O)[O-])cc32)cc1	none (no result: S1P3 antagonist)
O=C(Nc1nc2ccccc2s1)c1cnccn1	none (no result: S1P3 antagonist)
O=C(Cn1nc(-c2ccc(Cl)cc2)ccc1=O)NCC1CCCO1 (stereo not given)	HSF1 inh -57
CCCCCn1c(Sc2nc3ccccc3s2)nc2c1c(=O)[nH]c(=O)n2C	HSF1 activator 58
O=C(NCc1ccc(N2CCCC2=O)cc1)Nc1cccc2ccccc12	none (no result: S1P3 antagonist)
CCc1cc(C(N)=S)ccn1	none
N#C/C(=C\c1ccco1)c1nc2ccccc2s1	HSF1 activator 80
COc1ccc(-c2csc(C3=C(O)CN(C(C)C)C3=N)n2)cc1OC	none
O=C(O)COn1c(-c2ccc(Cl)cc2)nc2ccc(Cl)cc21	HSF1 activator 92
COc1ccc(C2c3ccc(O)cc3Oc3ncn(Cc4ccccc4)c(=N)c32)cc1OC (stereo not given)	none (no result: Hsp70 activator)
COC(=O)C1=C(C)N(CC2CC2)C(=O)N[C@H]1c1ccccc1	none (no result: S1P4 ag, Hsp70 activator, S1P4 antag, S1P3 antagonist)
S=C(Nc1ccccc1)N1CCC(C2CCN(C(=S)Nc3ccccc3)CC2)CC1	none (no result: Hsp70 activator)
Cc1ccc(NC(=S)Nc2ccccn2)c(C)c1	HSF1 activator 60.3 (no result: Hsp70 activator)
COc1ccc(-c2cc(C(=O)Nc3ccccc3F)on2)cc1	HSF1 activator 54
O=C(NC(C(=O)c1ccccc1)N1CCCCC1)c1ccccc1 (stereo not given)	HSF1 activator 82
CCC(C)(C)NC(=O)c1ccc2c(c1)N(CC(=O)NC1CCCC1)C(=O)C(C)(C)O2	none (no result: S1P4 ag, Hsp70 activator, S1P4 antag, S1P3 antagonist)
Cc1c(-n2c(-c3ccccc3)nc3ccccc3c2=O)c(=O)n(-c2ccccc2)n1C	none
c1ccc(-c2nnc3n2-c2ccccc2SC3)cc1	none (no result: Hsp70 activator)
CCCCN1Cc2cc(C(=O)c3cc(OC)ccc3O)cnc2NC1=O	none (no result: S1P3 antagonist)
O=C(Nc1nccs1)c1ccc(COc2ccccc2)o1	HSF1 activator 56 (no result: S1P4 ag, Hsp70 activator, S1P4 antag, S1P3 antagonist)
COC(=O)c1ccc(C(=O)OC)c(NC(=O)CSc2cccc[n+]2[O-])c1	none (no result: S1P3 antagonist)
CCOC(=O)c1c(SCC(=O)Nc2nccs2)nc(C)c(C)c1C	none (no result: S1P4 ag, Hsp70 activator, S1P4 antag, S1P3 antagonist)
Cn1c(=NC(=O)C(C)(C)C)sc2cccc(F)c21	none (no result: Hsp70 activator)
O=C(Nc1ccc(Cl)c(Cl)c1)c1ccc2c(c1)OCO2	HSF1 activator 88 (no result: S1P4 ag, Hsp70 activator, S1P4 antag, S1P3 antagonist)
O=C(O)c1cccc(NC(=O)c2ccc(S(=O)(=O)c3ccccc3)cc2)c1	none
Cn1cccc1C(=O)NC(=O)COC(=O)CNC(=O)c1ccc(Cl)cc1Cl	none
Cc1c(/C(O)=C2/C(=O)C(=O)N(Cc3cccnc3)C2c2ccccn2)cnn1-c1ccccc1 (stereo not given)	HSF1 inh -76
Cc1cccc(CS(=O)(=O)Cc2ccc(C(=O)NCc3cccs3)o2)c1	HSF1 inh -71.5
Oc1ccc(Nc2nc3ccccc3nc2Nc2ccc(O)cc2)cc1	HSF1 inh -86.2 (no result: S1P3 antagonist)
Cc1cc(Cl)ccc1NC(=S)Nc1ccccn1	HSF1 activator 55.5
CCCSc1nnc(Sc2nnnn2-c2ccccc2)s1	HSF1 activator 123.0
CC(C)NC(=O)CN(Cc1ccc(F)cc1)C(=O)CCC(=O)Nc1nccs1	none (no result: S1P4 ag, Hsp70 activator, S1P4 antag, S1P3 antagonist)
Cc1ccc(C)c(N=Nc2ccc(O)c3ncccc23)c1	none
COc1cccc(N2[C@@H](CC(C)=O)c3ccc(/C=C/C(C)=O)cc3S2(=O)=O)c1	none (no result: S1P4 ag, Hsp70 activator, S1P4 antag, S1P3 antagonist)
O=C(O)CN1C(=O)/C(=C/c2ccccc2Br)Oc2ccccc21	HSF1 activator 69.5 (no result: S1P4 ag, Hsp70 activator, S1P4 antag, S1P3 antagonist)
N#C/C(=C/c1ccco1)c1nc2ccccc2s1	HSF1 activator 100
Cc1cc(C)n(S(=O)(=O)c2ccc(C)c(C)c2C)n1	none
CNNC(=S)Nc1cccc(SC)c1	none (no result: Hsp70 activator)
Cc1ccc(O)c(C(=O)c2cnc3c(c2)CN(C)C(=O)N3)c1	HSF1 activator 73 (no result: S1P3 antagonist)
COC(=O)c1cc(S(=O)(=O)NCc2ccccc2)cn1C	none (no result: S1P4 ag, Hsp70 activator, S1P4 antag, S1P3 antagonist)
O=C(Oc1cccc2cccnc12)c1ccco1	none (no result: S1P3 antagonist)
CCOC(=O)C(C)On1c(-c2ccccc2)nc2ccc([N+](=O)[O-])cc21 (stereo not given)	none (no result: S1P3 antagonist)
Cc1ccccc1-c1cc(C(=O)Nc2sc(C(=O)OC(C)C)c(C)c2C#N)c2ccccc2n1	none (no result: S1P3 antagonist)
Cc1ccccc1NC(=O)c1ccc(N/N=C/c2ccccc2O)c([N+](=O)[O-])c1	none (no result: S1P3 antagonist)
CCN1CCN(c2cc(C)c3cc(NC(=S)N4CCCC(C)C4)ccc3n2)CC1 (stereo not given)	HSF1 inh -79
